Laboratory results published in PMC4336329 (PLoS ONE, 2015).
The whole screen tested about 310,000 compounds, of which about 14,000 (4.5%) showed an effect of 50% or more. Effects have a minus sign here. Shown is part of a subset that was picked to be rich in strong results.

Target: human ether-à-go-go-related gene (hERG) potassium channel (human, UniProt Q12809)
Experiment: primary screen, population patch clamp on CHO cells stably expressing hERG; higher = less effect of the substance
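Further: peak tail current of the secondary pulse compared with the same well before compound.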

human ether-à-go-go-related gene (hERG) potassium channel, sequence (Q12809 whole entry, looked up): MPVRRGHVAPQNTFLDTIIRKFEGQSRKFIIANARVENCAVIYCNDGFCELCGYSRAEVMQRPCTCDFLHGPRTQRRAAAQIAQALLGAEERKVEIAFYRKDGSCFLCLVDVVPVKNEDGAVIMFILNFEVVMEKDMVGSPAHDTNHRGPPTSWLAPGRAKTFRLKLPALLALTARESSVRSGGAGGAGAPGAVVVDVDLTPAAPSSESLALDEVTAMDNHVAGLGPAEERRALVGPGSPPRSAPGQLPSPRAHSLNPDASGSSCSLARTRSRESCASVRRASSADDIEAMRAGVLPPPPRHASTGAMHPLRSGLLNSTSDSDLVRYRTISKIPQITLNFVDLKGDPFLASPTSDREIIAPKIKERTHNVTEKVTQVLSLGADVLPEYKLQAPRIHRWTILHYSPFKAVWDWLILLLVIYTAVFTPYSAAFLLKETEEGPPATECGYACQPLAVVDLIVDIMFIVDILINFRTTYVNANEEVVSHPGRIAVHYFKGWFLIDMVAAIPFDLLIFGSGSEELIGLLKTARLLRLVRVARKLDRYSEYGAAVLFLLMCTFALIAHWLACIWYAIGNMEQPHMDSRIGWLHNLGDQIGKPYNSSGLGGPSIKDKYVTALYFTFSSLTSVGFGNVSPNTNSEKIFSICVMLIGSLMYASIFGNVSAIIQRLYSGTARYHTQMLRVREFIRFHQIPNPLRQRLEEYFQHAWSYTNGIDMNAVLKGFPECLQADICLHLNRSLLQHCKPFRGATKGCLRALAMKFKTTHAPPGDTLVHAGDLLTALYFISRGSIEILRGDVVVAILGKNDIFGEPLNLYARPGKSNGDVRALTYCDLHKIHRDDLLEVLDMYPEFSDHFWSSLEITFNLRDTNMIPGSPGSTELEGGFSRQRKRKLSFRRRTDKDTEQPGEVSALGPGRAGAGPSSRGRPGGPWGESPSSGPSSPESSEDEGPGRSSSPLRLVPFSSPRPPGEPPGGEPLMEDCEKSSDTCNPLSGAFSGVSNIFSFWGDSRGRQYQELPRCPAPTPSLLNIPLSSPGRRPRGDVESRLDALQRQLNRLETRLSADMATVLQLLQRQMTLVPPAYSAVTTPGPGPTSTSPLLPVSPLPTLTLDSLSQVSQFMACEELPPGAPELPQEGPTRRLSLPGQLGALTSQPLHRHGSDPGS

SMILES | hERG current change (%, negative = inhibition) at 10uM
O=C(NCCSc1ccc(Cl)cc1)c1ccc(CN2CCOCC2)cc1 | -58.5%
CCOC(=O)CSc1nc(NCc2ccco2)c2ccccc2n1 | -56.1%
CCCCCCCn1ccc(=N)cc1.I | -14.7%
CNC(=S)N(CCc1cccc(C)c1)Cc1cc2cc(OC)c(OC)cc2[nH]c1=O | -16.7%
COc1ccccc1N1CCN(C(=O)CSc2nnc3c4ccccc4nc(Cc4ccccc4)n23)CC1 | -4.18%
COc1cccc(C(=O)NC2CCCN(C3Cc4ccccc4C3)C2)c1OC (stereo not shown) | -41.7%
COc1ccc(C(=O)NC2CC2)cc1OC1CCN(Cc2ccc(F)cc2)CC1 | -81.8%
O=C(COc1ccc(/C=N/NC(=O)c2cc3ccccc3o2)cc1Cl)Nc1ccccc1 | 6.96%
CCc1ccc(OCC(O)CN2CCC(CN3C(=O)c4cccc5cccc(c45)C3=O)CC2)cc1.Cl (stereo not shown) | -41.1%
CC(C)n1cnc2cc(NCc3ccccc3O)ccc21 | 3.94%
O=C(CSc1nncn1-c1cccnc1)Nc1ccccc1C(F)(F)F | 4.9%
CC(=O)O[C@@H]1C[C@H]2C(C)(C)C(=O)C=C[C@]2(C)[C@H]2CC[C@@]3(C)[C@H](c4ccoc4)OC(=O)[C@H]4O[C@]43[C@@]21C | -43.1%
COc1cc(C)c(CN2CCN(CC(=O)Nc3ccccc3C(=O)NC3CC3)CC2)cc1OC | -80.1%
Cc1ccccc1C(=O)N=c1c(C#N)cc2c(=O)n3cccc(C)c3nc2n1Cc1ccco1 | -46.2%
CCCC[C@@H]1C[C@H]1[C@@H](NC(=O)c1ccco1)c1ccc(C(=O)OC)cc1 | -34%
CCc1ccc2c(CN3CCc4cc(OC)c(OC)cc4C3)cc(=O)oc2c1 | -66%
O=C(CN1CCN(c2ccc(F)cc2)CC1)NCc1ccc(F)cc1 | -43.9%
C=CCn1c(SCc2ccccc2)nnc1-c1cccnc1 | -20.5%
COc1cc(/C=N/Nc2nc(=O)[nH]nc2C)ccc1O | 4.93%
CC1CCCC(C(=O)O)N1C(=O)CCSC(=O)c1ccccc1 (stereo not shown) | -0.246%
O=C(NCc1ccco1)C1CCN(Cc2ccc(F)cc2)CC1.O=C(O)C(=O)O | -15.4%
COc1ccccc1NC(=O)CN1C(=O)NC2(CCCCCCC2)C1=O | 1.08%
Cc1ccc2c(c1)c1c(n2CC(O)CNC(CO)(CO)CO)CCCC1 (stereo not shown) | 0.531%

SMILES | hERG current change (%, negative = inhibition) at 10uM
O=c1[nH]ccc2c(O)cccc12 | 20.1%
O=C(Nc1nnc(-c2ccc(F)cc2)o1)c1ccc(S(=O)(=O)N2CCOCC2)cc1 | -6.82%
O=[N+]([O-])c1ccc(N2CCN(c3ccc(F)cc3)CC2)cn1 | -48.7%
O=C(NCc1ccc(F)cc1)c1cc(-c2ccncc2)nc2ccccc12 | -64.7%
O=C(CSCc1ccccc1)Nc1ccc2c(c1)OCO2 | 7.4%
COc1cccc(CN(CC(=O)NCc2ccc(F)cc2)C(=O)c2ccco2)c1 | -39.2%
O=C(C1CCN(S(=O)(=O)c2cccc3cccnc23)CC1)N1CCN(C2CCCCC2)CC1 | -0.647%
Cc1ccc2sc(N3CCN(C(=O)C4=COCCO4)CC3)nc2c1C | -15.6%
O=C1c2ccccc2C(O)(Cc2ccccc2)N1Cc1ccco1 (stereo not shown) | 10.1%
Cc1ccc(Oc2ncccc2/C=N/OCc2ccc(Cl)cc2Cl)cc1 | 14.7%
COc1ccc(N(Cc2ccccc2)N=O)cc1 | -23.3%
COc1ccc(/C=C/C(=O)NCCCc2ccccc2)cc1 | -46.8%
CC(=O)Nc1ccc(OCC(O)CN2CCN(c3cccc(Cl)c3)CC2)cc1 (stereo not shown) | -25.2%
COC(=O)CNc1nc(Cl)nc(Nc2ccc(C)cc2)n1 | 18.3%
CCOc1ccc(CCNC(=O)Cn2c(-c3nonc3N)nc3ccccc32)cc1OCC | -3.72%
CCSc1ccccc1C(=O)Nc1ccc([N+](=O)[O-])cc1OC | -51.9%
Cc1ccc(S(=O)(=O)N(CC(O)CN2CCCCC2)c2ccccc2)cc1.Cl (stereo not shown) | -67.9%
O=C(NCCN1CCOCC1)c1ccccc1N1C(=O)[C@@H]2Cc3c([nH]c4ccccc34)C(c3ccc(F)cc3)N2C1=O (stereo partly shown) | -47.2%
CCc1nnc(NC(=O)C2(C)COC(c3ccc(OC)cc3)OC2)s1 (stereo not shown) | 10.1%
CC(=O)c1ccc(NC(=O)Nc2ccc(Br)cc2C)cc1 | 22.3%
CCCCN1C(=O)C(=O)N(CC(=O)Nc2cc(S(=O)(=O)N(C)C)ccc2C)C1=O | 6.6%
CCN1CCN(S(=O)(=O)c2ccc(F)c(C(=O)Nc3c(F)cc(F)cc3Br)c2)CC1 | -17.1%
c1ccc2c(c1)ncn2-c1ccc(-c2ccnc3ncnn23)cc1 | -68%

SMILES | hERG current change (%, negative = inhibition) at 10uM
CS(=O)(=O)N(Cc1ccccc1)c1ccc(C(=O)Nc2ccccc2Sc2ccccc2)cc1 | 1.8%
O=C(NCCN1CCN(c2ccccc2)CC1)C1(S(=O)(=O)c2ccc(Cl)cc2)CC1 | -50.2%
Cc1ccc(C(=O)N/C(=C/c2ccccc2)C(=O)NCC2CCCO2)cc1 (stereo not shown) | -21.7%
CCCC(C)NS(=O)(=O)c1ccccc1 (stereo not shown) | -18.4%
O=C(CCCCCn1c(=S)[nH]c2ccc(N3CCOCC3)cc2c1=O)NCc1ccccc1 | 12%
CCCCCC(=O)Nc1cccc2ccccc12 | -2.38%
CSc1nnc(-c2ccc(Cl)cc2Cl)o1 | 1.62%
COc1ccc(N(CC(=O)NCc2cccc(OC)c2)S(=O)(=O)c2c(C)noc2C)cc1 | -41.1%
O=S(=O)(c1cccs1)N1CN(Cc2ccc(Cl)cc2)c2nc3ccccc3nc21 | 3.75%
COc1ccc(/C=C(/NC(=O)c2ccccc2)C(=O)NC(Cc2c[nH]c3ccccc23)C(=O)O)cc1 (stereo not shown) | 14.5%
O=C(CN(Cc1ccccc1)S(=O)(=O)c1ccc(Cl)cc1)NCC1CCCO1 (stereo not shown) | -9.79%
CCn1c(CSCc2ccc(C)cc2)nnc1SCC(=O)N1CCN(c2ccccc2)CC1 | -45.4%
CC(=O)Nc1ccc(OCC(O)CN2CCN(c3ccc(F)cc3)CC2)cc1 (stereo not shown) | -23.4%
Cn1c(-c2ccccc2)c[n+]2c1CCCCC2.[Br-] | -0.399%
Cc1sc2ncnc(SCC(=O)c3ccc(Cl)s3)c2c1C | 18.3%
O=c1[nH]c(Nc2ccccc2Cl)cc2ccccc12 | 10.9%
Cc1nnsc1S(=O)c1ccc(Br)cc1 (stereo not shown) | -1.16%
COc1cccc(CN2CCN(Cc3ccc4c(c3)OCCO4)CC2CCO)c1 (stereo not shown) | -7.1%
C/C(=N\NC(=O)c1nnn(-c2nonc2N)c1CSc1ccc(C)cc1)c1ccco1 | -9.04%
COc1cc(-c2noc(C)c2C#CCO)cc(OC)c1OC | 6.47%
COc1ccc(CCC(C)N(C)Cc2ccccc2)cc1 (stereo not shown) | -34.8%
Cl.NC(=NC1CCCCC1)c1ccc([N+](=O)[O-])cc1 | -57.2%
O=C(NCc1ccco1)c1cccn2c(=O)c3sccc3nc12 | -68.4%

SMILES | hERG current change (%, negative = inhibition) at 10uM
O=C(CNC(=O)c1ccco1)NCC(=O)OCc1cccc(C(=O)Oc2ccccc2)c1 | -3.88%
CCN(CC)S(=O)(=O)c1ccc2c(c1)nc(SC(C)C(N)=O)n2-c1ccc(OC)cc1 (stereo not shown) | -51.7%
CCn1cc(CN2CCC(Oc3ccc(C(=O)N4CCCCC4)cc3)CC2)cn1 | -5.09%
CCN(CC)CCN(C(=O)c1ccc2c(c1)OCCO2)c1nc2ccc(C)cc2s1.Cl | -71.2%
CCN(C(=O)Cc1c(C(=O)O)n(C)c2ccccc12)c1cc(OC)ccc1OC | 11.9%
COc1ccc(CCN(C)C(=O)c2oc3ccccc3c2C)cc1OC | -0.562%
O=C(c1cc([N+](=O)[O-])ccc1Cl)N1CCN(c2ccccc2)CC1 | -6.43%
CCOC(=O)CC1C(=O)NCCN1C(=O)Nc1ccc(Cl)cc1 (stereo not shown) | 2.37%
c1ccc(Nc2nc(NCCN3CCOCC3)nc(Nc3ccccc3)n2)cc1 | -15.2%
Cc1cccc(N2CCN(C(=O)c3c(C)nn(Cc4ccccc4Cl)c3C)CC2)c1C | -0.851%
COc1ccccc1N1CCN(Cc2ccc(SC)cc2)CC1.O=C(O)C(=O)O | -72.9%
CCC1=Nc2cc(C(=O)NCCN3CCCC3)ccc2Sc2ccc(C)cc21 | -29%
O=C(CN1CCCC1)Nc1ccc([N+](=O)[O-])cc1 | -22.6%
Cn1c(CNC(=O)c2ccccc2F)nnc1SCC(=O)N1CCN(c2ccccc2)CC1 | -8.2%
CCOC(=O)C1=NN(C(=O)Cc2ccccc2)C(O)(C(C)(C)C)C1 (stereo not shown) | 9.74%
CSc1ccccc1NC(=O)Cc1ccc(Br)cc1 | -10.2%
COc1ccc(CN2CCN(Cc3ccc(C)cc3)CC2)c(OC)c1.O=C(O)C(=O)O | -70.3%
OCCC1CN(Cc2cccc3c2OCO3)CCN1C1CCCC1 (stereo not shown) | -20.4%
Cn1c(=O)n(C)c2cc(NC(=O)COc3ccc(F)cc3F)ccc21 | -13.6%
Cc1cccc2sc(N(CCN3CCOCC3)C(=O)CCS(=O)(=O)c3ccccc3)nc12.Cl | -13.3%
CCn1c(Cc2ccccc2)nnc1SCC(=O)Nc1ccc(N2CCOCC2)c(Cl)c1 | -5.94%
COc1cc(CN2CCC(n3nccc3NC(=O)CCCc3ccccc3)CC2)ccc1F | -66.5%
